Hits are enriched below; roughly 4.1% of the tested compounds scored in any of these assays.
DAX1 inh-1: inhibits human nuclear receptor DAX1; inhibition, % at 6.75 µM; P51843; HEK293 Gal4-DAX1 luciferase reporter, luminescence; AID 504766; 0.99% of 340,000 active;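 active = inhibition above the mean over all tested compounds plus 3 SD, cut at about 4.2% in these data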;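 also: 0% = DAX1-transfected cells with DMSO and 100% = empty-vector control cells with DMSO; inhibition shows as a rise in luminescence from relieved DAX1 repression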
Target sequence (P51843 207-470 limits assumed): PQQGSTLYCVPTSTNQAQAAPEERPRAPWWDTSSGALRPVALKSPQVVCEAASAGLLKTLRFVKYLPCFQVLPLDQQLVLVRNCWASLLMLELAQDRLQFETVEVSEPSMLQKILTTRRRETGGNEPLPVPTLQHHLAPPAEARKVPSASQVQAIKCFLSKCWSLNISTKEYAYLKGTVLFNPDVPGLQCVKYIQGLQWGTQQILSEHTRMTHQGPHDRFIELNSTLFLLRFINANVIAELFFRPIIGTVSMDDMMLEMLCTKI
hcDAF-12 act: H. contortus DAF-12 activation, primary screen. 1.4% of 370,000 active. AID 652067. activation, % at 6.8 µM. HEK293 hcDAF-12 lit1-tk-luc reporter, luminescence; 0% DMSO, 100% Δ7-dafachronic acid;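 active = activation above the mean of all tested compounds plus 3 SD, cut at about 5.5% in these data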;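 also: 100% = response to 3 µM Δ7-dafachronic acid high control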
ssDAF-12 act: activates DAF-12 receptor from parasite S. stercoralis; HEK293 ssDAF-12/GRIP1 lit1-tk-luc reporter, luminescence; % of 3 µM dafachronic acid response; activation, % at 6.8 µM; 1% of 370,000 active;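 active = activation above the mean over all tested compounds plus 3 SD, cut at about 0.9% in these data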;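 also: 0% = DMSO-only wells and 100% = 3 µM delta7-dafachronic acid wells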
hgDAF-12 ag: activates the H. glycines DAF-12 receptor ligand-binding domain. HEK293 GAL4-hgDAF12 UAS-luciferase reporter, agonist luminescence; normalized to butyrate control. activation, % at 6.8 µM. 1.8% of 370,000 active. AID 687014;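 active = activation above a cutoff set at the mean of all screened compounds plus 3 SD, cut at about 10% in these data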;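 also: 0% = DMSO wells and 100% = sodium butyrate wells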
DAX1 inh-2: DAX1 (NR0B1) inhibition, primary screen | HEK293T StAR-luciferase reporter, SF-1/DAX-1 repression relief | inhibition, % at 6.8 µM | 1.1% of 370,000 active;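 active = inhibition above the mean over all tested compounds plus 3 SD, cut at about 3.6% in these data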;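 also: 0% = DAX-1 cells with DMSO and 100% = cells lacking DAX-1 with DMSO; higher inhibition means more luminescence from relief of DAX-1 repression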
DAX1 inh confirm: confirmation of human DAX1 (NR0B1) inhibitors. inhibition, % at 6.8 µM. HEK293T StAR-promoter luciferase reporter, SF-1/DAX-1 repression. 87% of 2,400 active. shares compounds with DAX1 inh-2;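 active = inhibition above the average of every tested compound plus 3 SD, cut at about 3.8% in these data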;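 also: 0% = DAX-1 cells with DMSO and 100% = no DAX-1 control cells with DMSO; active compounds raise luminescence by relieving repression of the StAR reporter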
SF1 AF2mut Luc: nonselective inhibitor or artifact in SF-1 mutant DAX1 counter-screen | HEK293 StAR-luciferase, SF-1 AF2 mutant, luminescence | shares compounds with DAX1 inh-2 | inhibition, % at 6.8 µM | 78% of 2,400 active;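 active = inhibition above the mean of all tested compounds plus 3 SD, cut at about 3% in these data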;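 also: 0% = DAX-1 transfected cells with DMSO and 100% = cells without DAX-1 with DMSO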
LXRb hcDAF ctr: LXR-beta agonism as hcDAF-12 counter-screen; 3,400 tested, under 10 active; HEK293 Gal4-LXR tk-luc reporter, luminescence, 24 h; normalized: DMSO 0%, positive control 100%; shares compounds with hcDAF-12 act; AID 743027; activation, % at 6.8 µM;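 active = mean percent activation of the reporter above a cutoff set as the average over tested compounds plus their standard deviation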
Target sequence (P55055 whole entry, looked up, the tested form may be a part): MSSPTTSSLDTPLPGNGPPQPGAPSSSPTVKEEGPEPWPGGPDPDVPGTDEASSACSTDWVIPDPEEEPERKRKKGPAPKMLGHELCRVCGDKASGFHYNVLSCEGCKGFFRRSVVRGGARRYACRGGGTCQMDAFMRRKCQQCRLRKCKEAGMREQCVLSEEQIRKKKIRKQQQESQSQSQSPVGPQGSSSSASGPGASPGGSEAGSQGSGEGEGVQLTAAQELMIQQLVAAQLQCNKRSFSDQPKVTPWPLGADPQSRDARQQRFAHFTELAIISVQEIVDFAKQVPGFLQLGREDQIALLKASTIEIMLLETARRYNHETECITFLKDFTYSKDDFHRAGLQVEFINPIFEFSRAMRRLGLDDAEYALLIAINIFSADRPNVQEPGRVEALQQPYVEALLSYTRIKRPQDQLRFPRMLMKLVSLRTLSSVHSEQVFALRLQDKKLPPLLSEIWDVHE
hcDAF12 ag: hcDAF-12 agonism, confirmation assay | 61% of 3,400 active | HEK293 hcDAF-12 lit1-tk-luc reporter, luminescence; % of Δ7-dafachronic acid response | shares compounds with hcDAF-12 act | activation, % at 6.8 µM;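 active = mean activation across triplicate tests above the threshold derived from the earlier primary screen, cut at about 5.5% in these data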;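 also: 0% = DMSO only wells and 100% = 3 µM Δ7-dafachronic acid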
Starred values were filed as active, the others as inactive.

What do the screens show for `Clc1ccccc1OCc1nnc(-c2ccccc2Br)o1`?
DAX1 inh-1: 0.7; hcDAF-12 act: 1.8; ssDAF-12 act: 0.3; hgDAF-12 ag: 10.2; DAX1 inh-2: 1.1

How did N/C(=N\OC(=O)c1cccc(Br)c1)c1ccccn1 do in these assays?
DAX1 inh-1: -2.7; hcDAF-12 act: 16.6*; ssDAF-12 act: 1.4*; hgDAF-12 ag: 3.0; DAX1 inh-2: 8.9*; DAX1 inh confirm: 16.9*; SF1 AF2mut Luc: 11.0*; LXRb hcDAF ctr: 1.1; hcDAF12 ag: 12.1*

How did OC[C@@H]1CC[C@@H]2O[C@H](CCc3ccc(-c4ccc(F)cc4)cc3)[C@H](n3cc(C4CC4)nn3)C[C@@H]2O1 do in these assays?
hcDAF-12 act: -1.0; ssDAF-12 act: -1.6; hgDAF-12 ag: -0.5; DAX1 inh-2: -0.3

Results for O=C(N/N=C\c1ccc(Cl)cc1)c1sccc1-n1cccc1 ?
DAX1 inh-1: 0.6; hcDAF-12 act: 0.5; ssDAF-12 act: 0.1; hgDAF-12 ag: 4.2; DAX1 inh-2: 0.0

What do the screens show for `C/C(=N\NC(=O)c1cccs1)c1c(O)cc(C)oc1=O`?
DAX1 inh-1: 4.7*; hcDAF-12 act: 6.6*; ssDAF-12 act: 1.1*; hgDAF-12 ag: 12.3*; DAX1 inh-2: 6.9*; DAX1 inh confirm: 1.5; SF1 AF2mut Luc: 1.8; LXRb hcDAF ctr: -0.1; hcDAF12 ag: 1.0

What do the screens show for `O=C(O)c1ccc(N/N=C/C(Br)=C/c2ccccc2)cc1`?
DAX1 inh-1: -0.6; hcDAF-12 act: 8.1*; ssDAF-12 act: 0.8; hgDAF-12 ag: 22.1*; DAX1 inh-2: 5.2*; DAX1 inh confirm: 13.2*; SF1 AF2mut Luc: 4.2*; LXRb hcDAF ctr: 1.9; hcDAF12 ag: 13.1*

Results for CS(=O)(=O)N(Cc1ccc(Cl)cc1)c1ccc(C(=O)NCCSc2ccccn2)cc1 ?
DAX1 inh-1: -0.6; hcDAF-12 act: -3.5; ssDAF-12 act: -0.6; hgDAF-12 ag: -3.5; DAX1 inh-2: -0.9

Results for O=C(Nc1nc2c(F)cc(F)cc2s1)c1ccco1 ?
DAX1 inh-1: 1.2; hcDAF-12 act: 9.1*; ssDAF-12 act: 0.4; hgDAF-12 ag: 12.0*; DAX1 inh-2: 5.6*; DAX1 inh confirm: 10.8*; SF1 AF2mut Luc: 6.3*; LXRb hcDAF ctr: 1.4; hcDAF12 ag: 4.9

Results for CCOC(=O)c1cc(-c2cccc(O)c2)oc1C ?
hcDAF-12 act: 9.8*; ssDAF-12 act: 3.3*; hgDAF-12 ag: 14.3*; DAX1 inh-2: 6.2*; DAX1 inh confirm: 3.8*; SF1 AF2mut Luc: 3.2*; LXRb hcDAF ctr: 1.0; hcDAF12 ag: 13.1*

What do the screens show for `COc1ccc(/C(N)=N/OC(=O)c2cccs2)cc1`?
DAX1 inh-1: 1.0; hcDAF-12 act: 10.1*; ssDAF-12 act: 4.4*; hgDAF-12 ag: 11.9*; DAX1 inh-2: 5.2*; DAX1 inh confirm: 14.0*; SF1 AF2mut Luc: 9.6*; LXRb hcDAF ctr: 1.4; hcDAF12 ag: 3.7

How did O=S(=O)(CC1NCc2cc(F)ccc21)NC1CCCC1 (stereo unspecified) do in these assays?
hcDAF-12 act: 2.2; ssDAF-12 act: -1.2; hgDAF-12 ag: 3.9; DAX1 inh-2: -0.6

How did COc1cccc(-c2nc(-c3ccccc3)no2)c1 do in these assays?
DAX1 inh-1: 3.6; hcDAF-12 act: 9.4*; ssDAF-12 act: 2.0*; hgDAF-12 ag: 18.7*; DAX1 inh-2: 3.8*; LXRb hcDAF ctr: 1.7; hcDAF12 ag: 14.9*

Results for Cc1cc(NC(=O)CCCOc2ccc(Cl)cc2Cl)no1 ?
DAX1 inh-1: 0.5; hcDAF-12 act: 2.5; ssDAF-12 act: -1.5; hgDAF-12 ag: 0.9; DAX1 inh-2: 0.0

What do the screens show for `COc1ccc(OC)c(S(=O)(=O)N(CC(=O)NC2CCC(C)CC2)c2cc(C)cc(C)c2)c1` (stereo unspecified)?
hcDAF-12 act: 1.5; ssDAF-12 act: -1.0; hgDAF-12 ag: 7.7; DAX1 inh-2: 1.1

Results for Brc1ccc(-c2nn3c(-c4ccccc4)nnc3s2)o1 ?
hcDAF-12 act: -2.4; ssDAF-12 act: -1.1; hgDAF-12 ag: 3.0; DAX1 inh-2: -1.6

How did Cc1ccc(C(=O)Nc2ccc3c(c2)OCO3)cc1 do in these assays?
DAX1 inh-1: -1.7; hcDAF-12 act: 19.9*; ssDAF-12 act: 3.3*; hgDAF-12 ag: 13.1*; DAX1 inh-2: 5.6*; DAX1 inh confirm: 11.3*; SF1 AF2mut Luc: 6.0*; LXRb hcDAF ctr: 1.6; hcDAF12 ag: 14.1*

How did COc1ccc(C(=O)NCCSc2ccccc2)cc1 do in these assays?
DAX1 inh-1: -1.2; hcDAF-12 act: 7.4*; ssDAF-12 act: 0.4; hgDAF-12 ag: 11.9*; DAX1 inh-2: 5.1*; DAX1 inh confirm: 12.3*; SF1 AF2mut Luc: 5.2*; LXRb hcDAF ctr: 1.5; hcDAF12 ag: 6.5*

What do the screens show for `COC(=O)C1=C(C)N(Cc2ccc(C(F)(F)F)cc2)C(=NCc2ccc(C(F)(F)F)cc2)NC1c1ccc(F)cc1` (stereo unspecified)?
hcDAF-12 act: 2.6; ssDAF-12 act: 0.1; hgDAF-12 ag: 1.1; DAX1 inh-2: -1.1

Results for Cc1ccc2nc(-c3sc4nc(C)ccc4c3N)[nH]c2c1 ?
DAX1 inh-1: -2.4; hcDAF-12 act: 14.2*; ssDAF-12 act: 3.2*; hgDAF-12 ag: 15.0*; DAX1 inh-2: 5.8*; DAX1 inh confirm: 18.9*; SF1 AF2mut Luc: 13.1*; LXRb hcDAF ctr: 3.2; hcDAF12 ag: 28.1*

What do the screens show for `O=C(c1cc(-c2ccc(F)cc2)nc2ccccc12)N1CCC1`?
DAX1 inh-1: -1.3; hcDAF-12 act: -1.3; ssDAF-12 act: -0.8; hgDAF-12 ag: 1.1; DAX1 inh-2: 0.2

How did CC(C)(C)n1nc(C2CC2)cc1NC(=O)Nc1ccccc1 do in these assays?
hcDAF-12 act: 0.0; ssDAF-12 act: -1.0; hgDAF-12 ag: -3.9; DAX1 inh-2: -0.1

How did COC(=O)[C@]12C[C@H](CC(=O)NCc3ccccc3)C(=O)N(Cc3cccc4ccccc34)C1=C[C@H](C(C)C)O[C@@H]2C1CC1 do in these assays?
hcDAF-12 act: -0.5; ssDAF-12 act: -1.4; hgDAF-12 ag: 4.4; DAX1 inh-2: -1.4

Results for Clc1ccc(CSc2nnc(-c3cccs3)o2)cc1Cl ?
hcDAF-12 act: 0.0; ssDAF-12 act: -1.9; hgDAF-12 ag: -0.2; DAX1 inh-2: -1.2

Screening data (PubChem BioAssay)
